Screens (PubChem BioAssay)
Rin1-Abl PPI inh: human Rin1-Abl interaction inhibition; 360,000 tested, 0.4% active; AID 588664; TR-FRET Rin1/Abl binding, biochemical; inhibition, % at 7.35 µM; P00519+Q13671; in the data active = inhibition above about 5%, passing the limit was not always enough
AI-2 QS mod: modulates the Vibrio harveyi AI-2 quorum sensing system; AID 2094; 300,000 tested, 0.4% active; Vibrio harveyi JMH597 AI-2 luminescence/OD600 ratio, 9 h; stronger effect = lower value; strain lacks LuxN and CqsS sensors; 0 = neutral-control median; activity change, % at 7.5 µM; in the data active = activity change below about -75%, passing the limit was not always enough;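 also: luminescence divided by OD600 gain over 9 h not by final OD600 alone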
ARNT-TACC3 inh: disruptors of human ARNT/TACC3 interaction; 390,000 tested, 0.66% active; Q9Y6A5; AlphaScreen His-ARNT PAS-B/GST-TACC3 binding, luminescence; TACC3 fragment carries E629A point mutation; AID 623870; inhibition, % at 9.99 µM;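 active = mean inhibition of replicates at least 50% and at least half of replicates each reaching 50%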;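 also: 0% = complete ARNT plus TACC3 wells and 100% = ARNT alone without TACC3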
HGIII-sPLA2 inh: Inhibits HGIII-sPLA2 liposome hydrolysis, primary screen; inhibition, % at 12.2 µM; QFRET BODIPY PC-A2 liposome hydrolysis, fluorescence; 370,000 tested, 0.56% active;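 active = inhibition above mean plus 3 SD of compounds lying within the high and low control bounds, cut at about 19% in these data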;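 also: 0% = median of test compound wells and 100% = no enzyme DMSO wells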
Target sequence (Q9NZ20 whole entry, looked up): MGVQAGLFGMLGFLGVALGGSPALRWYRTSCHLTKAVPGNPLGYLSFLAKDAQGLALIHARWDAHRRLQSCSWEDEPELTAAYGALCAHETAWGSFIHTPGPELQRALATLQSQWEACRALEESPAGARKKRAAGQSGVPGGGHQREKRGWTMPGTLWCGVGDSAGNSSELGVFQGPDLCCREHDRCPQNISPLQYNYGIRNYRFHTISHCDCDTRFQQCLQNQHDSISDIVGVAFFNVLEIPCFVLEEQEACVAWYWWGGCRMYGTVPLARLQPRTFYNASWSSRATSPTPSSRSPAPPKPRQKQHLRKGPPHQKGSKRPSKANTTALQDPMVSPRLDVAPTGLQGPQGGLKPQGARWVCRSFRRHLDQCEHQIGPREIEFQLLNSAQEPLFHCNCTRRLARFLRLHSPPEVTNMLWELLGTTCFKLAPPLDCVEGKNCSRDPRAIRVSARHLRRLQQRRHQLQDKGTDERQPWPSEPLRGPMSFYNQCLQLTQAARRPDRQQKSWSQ
Rin1-Abl confirm: confirmation of inhibitors of human Rin1-Abl interaction; AID 602124; inhibition, % at 7.35 µM; TR-FRET Rin1-Abl binding, purified proteins; 1,300 tested, 49% active; shares compounds with Rin1-Abl PPI inh
GFP quench-1: counter-screen for Rin1-Abl inhibitors: GFP fluorescence quenchers; shares compounds with Rin1-Abl PPI inh; inhibitors/quenchers counterscreen; inhibition, % at 6.75 µM; 1,300 tested, 8.5% active;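 also: ABL1-eGFP fusion protein alone without its partner RIN1-SBP; 0% = protein with vehicle and 100% = wells lacking protein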
GFP quench dose: quenches GFP in dose response, Rin1-Abl counter-screen; shares compounds with Rin1-Abl PPI inh; GFP fluorescence interference/quenching counterscreen; IC50, µM; 230 tested, under 10 active; AID 602182; call rule not given here;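 also: ABL1-eGFP fusion protein alone without its RIN1 binding partner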
GFP quench-2: quenches GFP fluorescence in Rin1-Abl counterscreen; shares compounds with Rin1-Abl PPI inh; GFP fluorescence quenching counterscreen, biochemical; IC50, µM; 25 tested, under 10 active; AID 602397; call rule not given here
* = called active by the depositor; · = no result shown. Shown are actives, neighbours in structure and some others; about 1.5% of the full set was active somewhere. Rule as the data show it, unless noted: active = inhibition above about 6.5%; inactive = the rest.

SMILES	Rin1-Abl PPI inh	AI-2 QS mod	ARNT-TACC3 inh	HGIII-sPLA2 inh	Rin1-Abl confirm	GFP quench-1	others
Cc1ccc(C(=O)C(C)N2C(=O)NC(C)(c3ccccc3)C2=O)cc1 (stereo not drawn)	7.1*	20	6	-3	-1	1
COc1cccc(CNc2cnc3ccccc3c2)c1O	-2	-57	20	-26	·	·
CC1C=CCC2C(=O)N(c3cccc(C(=O)NCc4ccccc4)c3)C(=O)C12 (stereo not drawn)	7.8*	22	-5	-20	-2	0
C[C@@H]1CCCCO[C@@H](CN(C)C(=O)C2CCCCC2)[C@@H](C)CN([C@H](C)CO)C(=O)c2cc(NC(=O)Nc3ccc(C(F)(F)F)cc3)ccc2O1	·	·	-6	·	·	·
COc1cc(CN2C[C@@H](CO)O[C@@H](n3cnc4c(NCc5ccc(F)cc5)ncnc43)C2)cc(OC)c1OC	11*	·	·	-21	6.5*	-3
Cc1ccc2nc(/N=C(\N)NC(=O)N3c4ccccc4Sc4ccccc43)nc(C)c2c1	3	-10	-4	6	·	·
O=c1cc(OCc2ccccc2)cc[nH]1	96*	·	-4	12	99*	1	GFP quench dose=>67;GFP quench-2=>68
O=C(Cc1ccc(NC(=O)C2CCN(C(=O)C3CC3)CC2)cc1)Nc1ccc(C(=O)N2CCOCC2)cc1	8.9*	·	1	4	9.7*	-2
O=c1c2cc(O)c(O)cc2oc2cc(O)c(C3OC(CO)C(O)C(O)C3O)c(O)c12 (stereo not drawn)	29*	14	33	-2	30*	8.4*
CCOc1cc(N2CCOCC2)c(OCC)cc1NC(=O)C(C)C	-2	20	-4	8	·	·
COc1cccc2c1OC1(C)CC2NC(=O)N1c1cccc(C(=O)N2CCN(c3ccccn3)CC2)c1 (stereo not drawn)	0	5	9	5	·	·
Cc1cc(N2CCN(C(=O)c3ccco3)CC2)c2ccccc2n1	1	1	2	2	·	·
N#Cc1nc(-c2ccc(Cl)cc2)oc1NCc1ccco1	0	7	-1	-1	·	·
Cc1ccc(Oc2nnc(-c3cccs3)c3ccccc23)cc1C	6.0*	16	-5	-1	2	0
C#CCOc1ccc(Br)cc1C(c1c(C)[nH][nH]c1=O)c1c(C)[nH][nH]c1=O	3	0	-6	-62	·	·
CCOC(=O)c1ccc(NC(=O)CSc2nncn2-c2cccnc2)cc1	7.8*	17	-8	-5	2	-1
O=C(Nc1nnc(-c2ccc(Cl)cc2)o1)c1ccc(N2C(=O)CCC2=O)cc1	1	16	-23	4	·	·
CCOc1nc(Nc2ccc(OC)cc2)nc(OCC)n1	9.2*	-2	23	1	3	-1
C/C(=N\OC(=O)Nc1ccccc1)c1ccc(C)cc1	6.4*	8	-3	-4	-1	0
O=C(Cc1ccc(NC(=O)C2CCN(C(=O)C3CCCC3)CC2)cc1)Nc1ccc(C(=O)N2CCOCC2)cc1	67*	·	-5	-2	70*	-1	GFP quench dose=>68;GFP quench-2=>68
CO[C@H]1CN(C)C(=O)c2cc(NC(=O)NC3CCCCC3)ccc2OC[C@@H](C)N(CC2CC2)C[C@H]1C	·	·	-8	·	·	·
O=C(NCC[C@H]1CC[C@@H](NS(=O)(=O)c2cccc(F)c2)[C@H](CO)O1)C1CCC1	·	·	-14	·	·	·
C[C@H](O)C#Cc1ccc2c(c1)O[C@@H](CN(C)C(=O)c1ccccc1)[C@@H](C)CN([C@@H](C)CO)S2(=O)=O	·	·	3	·	·	·
CC1(C)CC(=O)c2cn3c(nc2C1)nc1ccccc13	7.8*	12	-1	0	10*	1
C[C@H](CO)N1C[C@H](C)[C@@H](CN(C)Cc2ccccc2)Oc2ncc(C3=CCCC3)cc2C1=O	·	·	0	·	·	·
SMILES	Rin1-Abl PPI inh	AI-2 QS mod	ARNT-TACC3 inh	HGIII-sPLA2 inh	Rin1-Abl confirm	GFP quench-1	others
COC(=O)c1ccccc1NC(=O)CSc1nnc(-c2ccncc2)o1	16*	22	-32	3	16*	0
Cc1ccc2cc3c(NC(=O)c4cccnc4)nn(C)c3nc2c1	6.0*	4	-6	-3	21*	0
O=C(Nc1ccc(C(F)(F)F)cc1)N[C@H]1C=C[C@@H](CC(=O)N2CCCCC2)O[C@H]1CO	·	·	0	·	·	·
Cc1ccc(C(=O)Cn2nnc(-c3ccccc3-n3cnnn3)n2)cc1	3	-6	-9	-16	·	·
COc1ccc(OCC(=O)OCCN2C(=O)c3ccccc3C2=O)cc1	10*	1	6	-3	-1	1
CN(CCc1ccccc1)C(=O)c1ccc(NC(=O)Cc2ccc(NC(=O)C3CCN(C(=O)C4CCCCC4)CC3)cc2)cc1	31*	·	-3	-16	30*	1	GFP quench dose=>68
CS(=O)(=O)Nc1ccc2c(c1)[C@@H]1C[C@@H](CC(=O)NCc3ccc(Oc4ccccc4)cc3)O[C@@H](CO)[C@@H]1O2	·	·	2	·	·	·
CC1=CC(C)(C)[N+](C)(C)c2ccc(C)cc21	10*	8	·	11	-1	0
O=C1N(c2ccc(Cl)cc2)C(c2ccccc2)N2CCCN12 (stereo not drawn)	8.3*	24	-7	-2	12*	0
COc1ccccc1CNC(=O)C[C@@H]1C[C@@H]2c3cc(NS(C)(=O)=O)ccc3O[C@@H]2[C@@H](CO)O1	·	·	-9	·	·	·
COc1ccc(CCNC(=O)CSc2nc(C)nc3c2c(=O)n(C)c(=O)n3C)cc1OC	21*	16	-5	-3	21*	1	GFP quench dose=>68
CCOC(=O)C1(Cc2ccc(OC)cc2)CCN(C(=O)CN2CCCCC2=O)CC1	9.9*	18	1	6	1	-2
Cc1[nH]n(-c2cccc3ccccc23)c(=O)c1/C=N/NC(=O)c1cccc([N+](=O)[O-])c1	-3	6	6	1	·	·
COc1ccc(C(=O)Nc2ccc3c(c2)OC[C@@H](C)N(C(C)=O)C[C@H](C)[C@H](OC)CN(C)C3=O)cc1	·	·	-1	·	·	·
O=C(NC(=O)c1cccc(F)c1)OC[C@@H]1CCCN2CCCC[C@H]12	4	23	-18	0	·	·
CCOc1c(Cl)cc(C(=O)Nc2ccccc2C(=O)O)cc1Cl	13*	-4	0	-23	19*	1	GFP quench dose=>68
Cc1ccc(/C(O)=C2/C(=O)C(=O)OC2c2ccc(Cl)cc2)cc1 (stereo not drawn)	2	21	1	7	·	·
O=C(N/N=C/c1cc(Br)cc(Br)c1O)c1cccc(S(=O)(=O)N2CCOCC2)c1	-1	4	44	13	·	·
COc1cccc(C(=O)c2ncc(C(F)(F)F)cc2Cl)c1	13*	33	-8	6	-3	0
